The source made the active and inactive calls. Rule for the calls: active = hit-call score of the fitted dose curve at least 0.9, where 1 is the maximum; inactive = score below 0.9.

Read-out in this assay: Alkaline Phosphatase, Placental (ALPP) gene, ALPP (gene 250)
In words: LTEA_HepaRG_ALPP: Life Technologies and Expression Analysis (LTEA) Assay for Alkaline Phosphatase, Placental (ALPP) gene using HepaRG (AID 2283468).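 For AC50: ALPP transcript by TaqMan qRT-PCR normalized to ACTB GAPDH and POLR2A.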 To be noted: mRNA level, 48 h; actives raise or lower the signal. As to the method:
LTEA_HepaRG is a cell based, multiplexed-readout assay that uses HepaRG, a human liver cell line, with measurements taken at 48 hours after chemical dosing on a 96-well plate.LTEA_HepaRG_ALPP is one of 102 assay component(s) measured in the LTEA HepaRG cell culture assay. It is a marker of Cell proliferation, survival, death.Data from the assay component LTEA_HepaRG_ALPP was analyzed into 1 endpoint. This assay endpoint, LTEA_HepaRG_ALPP, was analyzed with bidirectional fitting relative to DMSO as the negative control and baseline of activity. Using a type of inducible reporter, measures of mRNA induction for gain or loss-of-signal activity can be used to understand regulation of transcription factor activity. To generalize the intended target to other relatable targets, this assay endpoint is annotated to the phosphatase intended target family, where the subfamily is Cell proliferation, survival, death.
A total of 1060 chemcials from the ToxCast library were tested in eight-point concentration-response experiments. Cell culture and cytotoxicity assays were conducted at Thermo Fisher Scientific's Custom Services facility (Madison, WI). A single lot of human HepaRG cells (Thermo Fisher Scientific, Frederick, MD) was used for the cell culture experiments. 96-well format collagen type I coated plates of human HepaRG cells were prepared using established methods. Briefly, cryopreserved HepaRG cells were thawed, plated at a density of approximately 100,000 cells/well in HepaRG Thaw, Plate, and General Purpose media (HPRG770, Thermo Fisher Scientific), and incubated for 48 hours. 0.5% DMSO was selected as vehicle control to balance the requisite need of DMSO in HepaRG cultures to maintain differentiation (for example, baseline metabolism, proportions of hepatocytes vs. cholangiocytes), while enabling further hepatic receptor pathway activation (for example, PXR and CAR) in response to chemical exposure. 48 hours after plating, the culture medium was replaced with HepaRG Serum-Free Incudtion Media. Cells were exposed to each test chemical in duplicate and maintained in CO2 incubators for another 48 hours. Chemical plates were thawed to room temperature and 200x concentrations of treatment groups were prepared. 8-point conentration-reponse curves were made with the highest exposure at 100 uM, followed by half-log dilutions, all in 0.5% DMSO. Each test plate contained variouse controls, induction positive controls (1mM phenobarbital), cytotoxicity positive controls ([…] aflatoxin B1), vehicle controls (0.5% DMSO), and total lysis controls (0.5% DMSO). Cell morphology images were taken using an Essen IncuCyte FLR automated microscope, with six 96-well plates imaged in about 24 minutes. Images were captured and exported and JPEG files. Spent culture media was transfered to black-well plates for the LDH assay, and remaining media was sorted at -80 C for later use. Cells were treated with RLT buffer and frozen until shipped for gene expression analysis. Total RNA was isolated from the cell suspension in 75 uL of Buffer RLT (Qiagen, Germantown, MD 20874) by Quintiles/Expression Analysis (Durham, NC) using a custom isolation procedure. Total RNA from each plate well was transferred to a preamplification plate. Fluidigm's 96.96 Dynamic ArrayTM (Fluidigm, Amsterdam, the Netherlands) technology was used for gene expression analyses by quantitative reverse transcription polymerase chain reaction (qRT-PCR, performed by Quintiles/Expression Analysis, Durham, NC)89. Standard TaqManTM Assays (Applied Biosystems/ThermoFisher Scientific, Foster City, CA) were used to assess the expression of 93 genes selected based on their selectivity and sensitivity to important hepatic receptors known to be modulated by environmental chemicals; importance in human hepatocyte functionality; and hepatotoxicity. […]
For the compound `CN(C)[C@@H]1C(=O)C(C(N)=O)=C(O)[C@@]2(O)C(=O)C3=C(O)c4c(O)cccc4[C@@](C)(O)[C@H]3[C@H](O)[C@@H]12`, the call was inactive.

In the case of `CCCSP(=O)(OCC)Oc1ccc(Br)cc1Cl` (stereo not given), the result was inactive.

In the case of `S=C1NCCN1`, the result was inactive.

On to `Nc1c(Cl)cc([N+](=O)[O-])cc1Cl`, for which the AC50 was 50 µM (active).

With `CCCOCC(=Nc1ccc(Cl)cc1C(F)(F)F)n1ccnc1`, the AC50 was 15.8 µM (active).

With `CCOP(=S)(OCC)Oc1ccc([N+](=O)[O-])cc1`, the compound was called inactive.

For the compound `CC1=NNC(=O)N(/N=C/c2cccnc2)C1`, the call was inactive.

As for `CCCCN(CC)c1c([N+](=O)[O-])cc(C(F)(F)F)cc1[N+](=O)[O-]`, the result was inactive.

For `CON=C(C(=O)OC)c1ccccc1CON=C(C)c1cccc(C(F)(F)F)c1`, the call was inactive.

In the case of `CCC(CC)Nc1c([N+](=O)[O-])cc(C)c(C)c1[N+](=O)[O-]`, the compound was called inactive.

Turning to `CSc1nnc(C(C)(C)C)c(=O)n1N`, the call was inactive.

Take `CC(COc1ccc(Oc2ccccc2)cc1)Oc1ccccn1` (stereo not given): the call was inactive.

For `CC[C@H](C)[C@H]1O[C@]2(C=C[C@@H]1C)C[C@@H]1C[C@@H](C/C=C(\C)[C@@H](O[C@H]3C[C@H](OC)[C@@H](O[C@H]4C[C@H](OC)[C@@H](NC)[C@H](C)O4)[C@H](C)O3)[C@@H](C)/C=C/C=C3\CO[C@@H]4[C@H](O)C(C)=C[C@@H](C(=O)O1)[C@]34O)O2`, the AC50 was 11.9 µM (active).

`CN(C)NC(=O)CCC(=O)O`: the compound was classed as inactive.

As for `C=C(C)[C@H]1Cc2c(ccc3c2O[C@@H]2COc4cc(OC)c(OC)cc4[C@@H]2C3=O)O1`, the AC50 was 0.384 µM (active).

In the case of `COP(=O)(NC(C)=O)SC` (stereo not given), the result was inactive.

`CCc1cccc(C)c1N(C(=O)CCl)C(C)COC` (stereo not given): the compound was called inactive.

Take `COc1cc(OC)nc(Sc2cccc(Cl)c2C(=O)O)n1`: the result was inactive.

In the case of `CCc1cnc(C2=NC(C)(C(C)C)C(=O)N2)c(C(=O)O)c1` (stereo not given), the call was inactive.

For the compound `CC(C)[C@H](C(=O)O[C@H](C#N)c1cccc(Oc2ccccc2)c1)c1ccc(Cl)cc1`, the result was inactive.

In the case of `CNC(=O)ON=C(SC)C(=O)N(C)C`, the result was inactive.

Regarding `FC(F)C(F)(F)OCC(Cn1cncn1)c1ccc(Cl)cc1Cl` (stereo not given), the AC50 is 55 µM (active).

As to `CCC(=NOC/C=C/Cl)C1=C(O)CC(C2CCOCC2)CC1=O` (stereo not given), the call was inactive.

Turning to `CCOP(=S)(OCC)Oc1ccc2c(C)c(Cl)c(=O)oc2c1`, the AC50 is 50 µM (active).

As for `CCc1cccc(CC)c1N(COC)C(=O)CCl`, the compound was called inactive.

Turning to `C#CCC1=C(C)C(OC(=O)C2C(C=C(C)C)C2(C)C)CC1=O` (stereo not given), the compound was classed as inactive.

Turning to `CCCCOC(=O)c1ccccc1C(=O)O`, the result was inactive.

For `CC(C)N(C(=O)SCC(Cl)=C(Cl)Cl)C(C)C`, the compound was classed as inactive.

As for `O=[N+]([O-])c1cc(C(F)(F)F)c(Cl)c([N+](=O)[O-])c1Nc1ncc(C(F)(F)F)cc1Cl`, the AC50 was 9.95 µM (active).

As for `CNC(=O)ON=C(C)SC`, the outcome was inactive.

As for `N#CSCSC#N`, the AC50 was 12.5 µM (active).

Turning to `CNC(=O)Oc1cccc2c1OC(C)(C)O2`, the compound was classed as inactive.

With `CCOP(=O)(NC(C)C)Oc1ccc(SC)c(C)c1` (stereo not given), the compound was called inactive.

On to `CCCOc1nn(C(=O)NS(=O)(=O)c2ccccc2C(=O)OC)c(=O)n1C`, for which the outcome was inactive.

Take `Nc1nc(N)nc(NC2CC2)n1`: the call was inactive.

`CCCCOC(=O)[C@@H](C)Oc1ccc(Oc2ccc(C#N)cc2F)cc1`: the compound was classed as inactive.

In the case of `CCOP(=S)(OCC)Oc1cc(C)nc(C(C)C)n1`, the outcome was inactive.

As to `CCOP(=S)(OCC)OC(Cl)C(Cl)(Cl)Cl` (stereo not given), the compound was classed as inactive.

As for `COc1cccc(C(=O)NN(C(=O)c2cc(C)cc(C)c2)C(C)(C)C)c1C`, the result was inactive.

Turning to `CNc1cnn(-c2cccc(C(F)(F)F)c2)c(=O)c1Cl`, the compound was classed as inactive.

For the origin of these results see PubChem BioAssay (EPA / NIEHS).
